Rows were chosen to be rich in hits. Some 12% of all compounds tested hit in one or more screens of this group.
Sfp inh – blocks B. subtilis Sfp PPTase activity. Q9F4F7. Biochemical Sfp PPTase activity, qHTS. Potency, µM, for the others: largest response in the series, negative = inhibition, most hits filed as inhibitors. 310,000 compounds, 3.5% hits. AID 1490;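 further: the enzyme is Sfp with the accession as filed and its product quenches rhodamine fluorescence; 0% = enzyme reaction without inhibitor and -100% = no enzyme wells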
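Reaction rates are the 30-min fluorescence difference (ex 525, em 598 nm) in wells containing 15 nM Sfp, 5 uM rhodamine-CoA and 12.5 uM BHQ-2-YbbR at pH 7.6 with 10 mM MgCl2.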
JMJD2A Tudor inh – JMJD2A Tudor domain (human) inhibition | O75164 | AlphaScreen JMJD2A-Tudor / H3K4me3 peptide binding | Potency, µM (top dose mostly 114 µM), inactives show at the highest dose activity change, negative = inhibition, actives largely listed as inhibitors | 390,000 compounds, 4.4% hits; further: on the % scale 0 is the no-effect control and ±100 the full control effect; nearly all actives have a fitted effect of over 50% in size
G9a inh – inhibitors of human histone lysine methyltransferase G9a. AID 504332. Q96KQ7. 350,000 compounds, 8.8% hits. G9a H3K9 monomethylation, AlphaScreen, 2 h. Potency, µM (doses to about 102 µM), without a hit: top-dose activity, negative = inhibition, actives largely listed as inhibitors; further: on the % scale 0 is the no-effect control and ±100 the full control effect; nearly all actives have a fitted effect of over 75% in size
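G9a (20 nM) preincubated 15 min RT with compounds, then 500 nM biotinylated H3K9 peptide and 20 uM SAM added; 2 h RT reaction. Monomethyl-H3K9 product detected by AlphaScreen with anti-H3K9me1 antibody, streptavidin donor and anti-rabbit IgG acceptor beads.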
L3MBTL1 inh – L3MBTL1 (human) inhibition | Potency, µM (doses to about 57.1 µM), inactives show at the top dose activity, negative = inhibition, hits mostly inhibitors | 230,000 compounds, 0.66% hits | AID 485360 | AlphaScreen L3MBTL1–H3K9me1 peptide binding | Q9Y468; further: on the % scale 0 is the no-effect control and ±100 the full control effect; nearly all actives have a fitted effect of over 60% in size
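AlphaScreen assay: L3MBTL1 (50 nM final) was preincubated 30 min at room temperature with biotinylated H3(1-15)K9me1 peptide (75 nM final), then 30 min with library compounds; streptavidin donor and nickel chelate acceptor beads (10 ug/mL final) added, 30 min dark.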
HP1b binding inh – HP1-beta chromodomain-methylated histone interaction inhibition. P83916. AlphaScreen HP1-beta / biotin-H3K9me3 peptide binding. Potency, µM (doses to about 114 µM), inactives show top-dose activity change, negative = inhibition, usual class: inhibitors. 390,000 compounds, 0.56% hits; further: nearly all actives have a fitted effect of over 70% in size
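HP1-beta protein (50 nM final) preincubated 30 min at room temperature with biotinylated H3(1-18)K9me3 peptide (50 nM) in PBS pH 7.4, 0.01% Tween-20, then compound added for 30 min. AlphaScreen streptavidin donor/nickel chelate acceptor beads (10 ug/mL final), 30 min dark, luminescence read.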
BAZ2B inh – BAZ2B (human) inhibition; Potency, µM (doses to about 114 µM), without a hit: at the top dose activity change, negative = inhibition, actives largely listed as inhibitors; AID 504333; 360,000 compounds, 4.4% hits; Q9UIF8; AlphaScreen BAZ2B-H3K14Ac peptide displacement; further: on the % scale 0 is the no-effect control and ±100 the full control effect; nearly all actives have a fitted effect of over 60% in size
Target sequence (Q9UIF8 whole entry, looked up): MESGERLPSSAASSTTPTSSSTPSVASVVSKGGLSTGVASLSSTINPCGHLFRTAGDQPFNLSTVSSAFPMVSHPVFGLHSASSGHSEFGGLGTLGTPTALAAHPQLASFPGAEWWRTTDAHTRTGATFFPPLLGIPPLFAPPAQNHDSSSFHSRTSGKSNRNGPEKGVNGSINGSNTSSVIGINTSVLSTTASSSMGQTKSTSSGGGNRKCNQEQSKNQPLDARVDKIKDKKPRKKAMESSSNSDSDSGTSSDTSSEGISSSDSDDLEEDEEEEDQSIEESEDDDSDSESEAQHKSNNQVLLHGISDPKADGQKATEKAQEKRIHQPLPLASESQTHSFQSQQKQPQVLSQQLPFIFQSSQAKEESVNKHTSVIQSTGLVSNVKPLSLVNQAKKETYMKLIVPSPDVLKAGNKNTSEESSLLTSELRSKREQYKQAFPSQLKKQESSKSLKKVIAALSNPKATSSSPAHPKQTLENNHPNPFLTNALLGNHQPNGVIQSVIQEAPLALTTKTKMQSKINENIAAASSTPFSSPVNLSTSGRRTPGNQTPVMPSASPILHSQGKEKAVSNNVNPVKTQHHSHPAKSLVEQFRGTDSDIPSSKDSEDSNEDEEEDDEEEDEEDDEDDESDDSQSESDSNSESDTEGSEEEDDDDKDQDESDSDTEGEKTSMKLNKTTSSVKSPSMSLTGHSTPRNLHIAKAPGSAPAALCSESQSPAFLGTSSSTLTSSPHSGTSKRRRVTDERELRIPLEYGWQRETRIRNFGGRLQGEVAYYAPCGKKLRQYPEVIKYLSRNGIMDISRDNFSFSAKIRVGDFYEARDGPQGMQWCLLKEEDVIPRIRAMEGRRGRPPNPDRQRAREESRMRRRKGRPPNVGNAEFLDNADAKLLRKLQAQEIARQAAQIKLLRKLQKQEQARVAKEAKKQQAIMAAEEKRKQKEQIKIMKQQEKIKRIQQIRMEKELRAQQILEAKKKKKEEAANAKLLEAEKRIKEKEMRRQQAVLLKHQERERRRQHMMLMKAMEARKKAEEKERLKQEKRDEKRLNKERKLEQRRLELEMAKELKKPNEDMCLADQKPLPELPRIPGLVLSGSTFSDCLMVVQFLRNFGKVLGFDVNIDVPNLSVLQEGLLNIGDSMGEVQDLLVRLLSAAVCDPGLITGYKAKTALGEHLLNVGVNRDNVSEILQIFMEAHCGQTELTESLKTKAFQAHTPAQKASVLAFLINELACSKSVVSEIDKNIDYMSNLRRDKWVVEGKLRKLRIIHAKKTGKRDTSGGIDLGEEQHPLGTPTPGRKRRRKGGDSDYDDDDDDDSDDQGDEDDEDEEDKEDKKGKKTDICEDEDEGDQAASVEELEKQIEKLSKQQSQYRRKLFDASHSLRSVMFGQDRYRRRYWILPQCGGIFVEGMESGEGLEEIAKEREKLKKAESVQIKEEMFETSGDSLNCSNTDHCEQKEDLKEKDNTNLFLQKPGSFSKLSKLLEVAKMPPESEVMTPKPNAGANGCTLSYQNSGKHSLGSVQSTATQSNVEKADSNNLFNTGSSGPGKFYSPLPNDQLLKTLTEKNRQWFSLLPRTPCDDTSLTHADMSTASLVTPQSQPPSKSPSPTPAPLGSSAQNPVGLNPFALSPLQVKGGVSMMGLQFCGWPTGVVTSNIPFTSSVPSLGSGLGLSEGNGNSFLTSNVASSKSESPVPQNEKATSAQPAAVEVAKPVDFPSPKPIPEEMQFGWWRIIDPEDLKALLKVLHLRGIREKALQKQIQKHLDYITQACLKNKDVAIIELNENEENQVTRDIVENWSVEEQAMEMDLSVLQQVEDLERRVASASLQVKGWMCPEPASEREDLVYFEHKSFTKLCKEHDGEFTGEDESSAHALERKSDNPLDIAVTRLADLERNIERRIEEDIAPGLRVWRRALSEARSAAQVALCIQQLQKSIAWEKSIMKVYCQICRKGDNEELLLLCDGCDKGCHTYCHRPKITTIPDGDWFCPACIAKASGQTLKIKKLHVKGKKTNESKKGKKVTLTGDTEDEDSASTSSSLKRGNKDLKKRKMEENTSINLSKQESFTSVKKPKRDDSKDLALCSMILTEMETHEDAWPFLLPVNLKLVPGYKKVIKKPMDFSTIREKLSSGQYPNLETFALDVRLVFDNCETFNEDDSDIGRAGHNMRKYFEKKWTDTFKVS
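Compounds, titrated to a top concentration of 110 uM, were incubated 30 min at room temperature with preformed BAZ2B/acetyl-K14 H3 peptide complex (50 nM each). Proximity signal was measured by AlphaScreen after 20 min with beads.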
Starred values were filed as active, the others as inactive; ? = inconclusive; . = no result shown; [ ] = another dose, or the depositor's remark. The call rests on the fitted dose curve; in most records, active means well fitted curve in the direction sought with a large enough effect; inconclusive means small, poorly fitted or top-dose-only effect, or another doubt; inactive means no such curve, though single readings can be large; an effect the other way counts as inactive or inconclusive. Potency means the concentration at half of the fitted maximal effect.

SMILES | Sfp inh | JMJD2A Tudor inh | G9a inh | L3MBTL1 inh | HP1b binding inh | BAZ2B inh
O=C(COC(=O)c1ccc(Cl)nc1)Nc1ccc(N2CCOCC2)cc1 | . | -13% | 56µM* | -2% | -12% | 22%
CCN(CC)c1ccc(-n2c(C)cc(C=O)c2C)cc1 | -13% | -7%[11.4 µM] | 45µM* | . | ? | ?
COCCCN1CN(S(=O)(=O)c2ccc(Cl)cc2)c2nc3ccccc3nc21 | 5% | -31% | 28µM* | -6% | 9% | -29%
Nc1cc2c(cc1[N+](=O)[O-])-c1ccccc1C2=NO | . | 28µM* | . | . | ? | .
O=C(CN1CCN(S(=O)(=O)c2ccccc2)CC1)Nc1cccc(C(F)(F)F)c1 | 9% | 79µM* | 20%[59 µM] | 4% | -10% | 20%
O=C1[C@H]2C(c3ccccc3)=NN(c3ccccc3)[C@H]2C(=O)N1c1ccccc1 | 16% | 92% | 76% | . | 161% | 46%
CC1(C)CC(NC(=O)c2ccccc2)CC(C)(C)N1 | 10% | 7% | 15% | 3% | 5% | 13%
O=C(CSc1ccc2c(c1)OCCO2)Nc1ccc(Cl)cn1 | 5% | 5% | 10%[59 µM] | -2% | 50% | 34%
Cc1ccc(S(=O)(=O)NC(=O)NC2CCCCCCC2)cc1 | 11% | . | -6%[12.7 µM] | . | . | .
Cc1ccc(N2CC(C(=O)Nc3ccccc3C(=O)NC3CCCCC3)CC2=O)cc1 (centres undefined) | 12% | -10% | 1%[59 µM] | 3% | 30% | 2%
CCc1sc(C(=O)N(CCCOC)c2c(N)n(CC(C)C)c(=O)[nH]c2=O)cc1C | . | -7% | 0.79µM* | 4% | 30% | -5%
CN(C)c1ccc(C(CN)c2c[nH]c3ccccc23)cc1 (centres undefined) | 50µM* | 35µM* | 32µM* | ? | ? | 11µM*
Nc1nc2c(nc(Br)n2C2OC(CO)C(O)C2O)c(=O)[nH]1 (centres undefined) | 3% | . | . | . | . | .
CSc1nc(-c2ccco2)cc(C(F)(F)F)c1C#N | 1% | -2%[57.1 µM] | 25µM* | 10% | -7% | 13%
Cc1ccc2c(c1)c1c3n2CCCN(Cc2ccccc2)C3CCC1 (centres undefined) | -4% | ? | 13µM* | . | ? | 10µM*
CCOC(=O)CSC1=C(C#N)C(c2ccc(Cl)cc2)C(C(=O)OC)C(=O)N1 (centres undefined) | ? | -15% | ? | . | -12% | -7%
Cn1cnc(S(=O)(=O)N2CCC(C(=O)NCc3ccc(F)cc3)CC2)c1 | . | -15% | 8%[59 µM] | . | -3% | -2%
CCOc1ccc(OCC)c(NC(=O)CN2CCN(c3cccc(C)c3)C(C)C2)c1 (centres undefined) | ? | 1.1µM* | ? | -26% | 25µM* | 50µM*
O=C(NCc1ccc(F)cc1)c1ccc2oc(=O)n(Cc3ccccc3)c2c1 | . | 15% | -5%[12.7 µM] | . | 40% | -2%
CCOC(=O)c1c(NC(=O)C2=C(C)NC(=S)NC2c2ccccc2C(F)(F)F)sc(C)c1C (centres undefined) | 16µM* | -17% | 21%[59 µM] | -14% | -8% | -27%
CCN(CC)S(=O)(=O)c1ccc2oc(SCC(=O)Nc3cc(C)on3)nc2c1 | . | ? | 7%[0.501 µM] | 6% | -56% | 6%
COc1cccc(/C=N/NC(=O)C(=O)NCc2cccnc2)c1O | 23% | ? | 32%[59 µM] | ? | 31% | 20µM*
CCc1cccc(C)c1NC(=O)C1CCN(S(=O)(=O)c2cc(Br)cc3c2N(C(C)=O)CC3)CC1 | . | 1% | -3%[59 µM] | . | 34% | -7%
O=C(c1cc(C(F)(F)F)cc(C(F)(F)F)c1)N1CCC2(CCCN(Cc3nccs3)C2)CC1 | 21% | . | -1%[12.7 µM] | . | . | .
COCCNc1ncnc2ccc(-c3ccccc3OC)cc12 | 10% | . | 9%[0.501 µM] | . | . | .
SMILES | Sfp inh | JMJD2A Tudor inh | G9a inh | L3MBTL1 inh | HP1b binding inh | BAZ2B inh
C#CCOCCOCCOCCNc1nc(N2CCN(C(=O)[C@H](CCCCN)n3cc([C@@H](N)C(C)CC)nn3)CC2)nc(N2CCN(C(=O)[C@H](Cc3cc4ccccc4[nH]3)n3cc([C@@H](N)C(C)CC)nn3)CC2)n1 (some centres undefined) | . | 50µM* | . | -10% | -19% | .
O=C(c1ccc2[nH]c3c(c2c1)CCCC3)N1CCN(c2ccc(F)cc2)CC1 | -5% | 32µM* | ? | ? | ? | 40µM*
N[C@@]1(C(=O)O)CN[C@@H](C(=O)O)C1 | 22µM* | . | 29%[59 µM] | . | . | .
CCN(Cc1ccccc1)C(=O)/C=C/c1ccccc1[N+](=O)[O-] | 18% | -21% | -47% | -2% | 40% | 89µM*
COc1ccc(CCNC(=O)C(=O)NCc2ccccn2)cc1 | 18% | -12% | 50µM* | 7% | 15% | -25%
O=C(Nc1ccc2c(c1)OCO2)c1cccc2c1C(=O)N(Cc1cccnc1)C2 | -1% | ? | -6%[12.7 µM] | . | 7% | 50µM*
O=S(=O)(c1ccc(Cl)cc1)c1nc(-c2cccs2)oc1SCc1ccccc1F | . | -2% | -25%[59 µM] | . | 42% | -1%
Nc1ncnc2[nH]c(=S)[nH]c12 | . | 3.5µM* | . | . | ? | .
COC(=O)CNC(=S)NC(=O)c1ccc(C(C)(C)C)cc1 | -12% | -32% | 18µM* | -6% | 22% | -23%
O=c1c(-c2ccc(Br)cc2)[n+]([O-])c2ccccc2n1OCc1ccccc1 | 2% | -14% | -7% | . | 28% | -12%
CCC#CCOCC(=O)Nc1ccccc1 | 14% | . | . | . | . | .
O=C(NCc1cccs1)C(Cc1ccccc1)n1cccc1 (centres undefined) | -6% | -25% | 45µM* | -4% | 9% | -37%
O=C(Cn1c(=O)c(C(F)(F)F)nc2ccccc21)Nc1cccc(Br)c1 | . | 1% | 1%[59 µM] | . | 32% | 1%
COc1ccc(CNC(=O)CCc2c(C)nn(-c3ccc(N4CCCCC4)nn3)c2C)cc1 | . | -18% | 0%[59 µM] | . | 15% | -38%
CCN(Cc1ccccc1)C(=O)Cn1c(=O)n(-c2ccccc2)c(=O)c2c1c1cc(C)ccc1n2C | . | 12% | -2%[59 µM] | . | 39% | ?
O=C(Nc1ccc(S(=O)(=O)Nc2ncccn2)cc1)c1cccnc1 | -14% | 2% | -6% | 3% | 47% | -1%
Cc1ccc(O)c(-c2ccnc3cc(-c4ccc(Cl)cc4)nn23)c1 | . | 2% | -1%[59 µM] | . | 54% | -8%
COc1ccc(-c2nn(-c3ccccc3)cc2/C=N/NC(=O)c2ccc(Br)o2)cc1 | 25% | 5%[11.4 µM] | 11%[12.7 µM] | 35µM* | ? | -9%
Cc1csc2nc(COC(=O)c3ccc(Cl)c([N+](=O)[O-])c3)cc(=O)n12 | . | 28µM* | -7%[59 µM] | 0% | -21%[57 µM] | 2%
C#CCOCCOCCOCCNc1nc(N2CCN(C(=O)CCCCCCCCCCNC(=O)[C@H]([C@@H](C)CC)n3cc(CCCCN=C(N)N)nn3)CC2)nc(N2CCN(C(=O)CCCCCCCCCCNC(=O)[C@@H]([C@H](C)O)n3cc(C)nn3)CC2)n1 | . | 56µM* | 12%[2.33 µM] | -7% | ? | ?

Screening data as filed in PubChem.
